PubChem BioAssay (EPA / NIEHS)
Inconclusive results are not listed. Active and inactive are the calls of the source. Rule for the calls: active = hit-call score of the fitted dose curve at least 0.9, where 1 is the maximum; inconclusive = response in the unintended direction; inactive = score below 0.9.

Columns and labels:
[1] = target: human Vascular Endothelial Growth Factor Receptor 1 (VEGFR1), FLT1 (gene 2321) (UniProt P17948); assay: NVS_ENZ_hVEGFR1: NovaScreen (NVS) Enzymatic Assay for human Vascular Endothelial Growth Factor Receptor 1 (VEGFR1) (AID 2283226)
Chain of human Vascular Endothelial Growth Factor Receptor 1 (VEGFR1), FLT1 (gene 2321) (P17948 whole entry, looked up): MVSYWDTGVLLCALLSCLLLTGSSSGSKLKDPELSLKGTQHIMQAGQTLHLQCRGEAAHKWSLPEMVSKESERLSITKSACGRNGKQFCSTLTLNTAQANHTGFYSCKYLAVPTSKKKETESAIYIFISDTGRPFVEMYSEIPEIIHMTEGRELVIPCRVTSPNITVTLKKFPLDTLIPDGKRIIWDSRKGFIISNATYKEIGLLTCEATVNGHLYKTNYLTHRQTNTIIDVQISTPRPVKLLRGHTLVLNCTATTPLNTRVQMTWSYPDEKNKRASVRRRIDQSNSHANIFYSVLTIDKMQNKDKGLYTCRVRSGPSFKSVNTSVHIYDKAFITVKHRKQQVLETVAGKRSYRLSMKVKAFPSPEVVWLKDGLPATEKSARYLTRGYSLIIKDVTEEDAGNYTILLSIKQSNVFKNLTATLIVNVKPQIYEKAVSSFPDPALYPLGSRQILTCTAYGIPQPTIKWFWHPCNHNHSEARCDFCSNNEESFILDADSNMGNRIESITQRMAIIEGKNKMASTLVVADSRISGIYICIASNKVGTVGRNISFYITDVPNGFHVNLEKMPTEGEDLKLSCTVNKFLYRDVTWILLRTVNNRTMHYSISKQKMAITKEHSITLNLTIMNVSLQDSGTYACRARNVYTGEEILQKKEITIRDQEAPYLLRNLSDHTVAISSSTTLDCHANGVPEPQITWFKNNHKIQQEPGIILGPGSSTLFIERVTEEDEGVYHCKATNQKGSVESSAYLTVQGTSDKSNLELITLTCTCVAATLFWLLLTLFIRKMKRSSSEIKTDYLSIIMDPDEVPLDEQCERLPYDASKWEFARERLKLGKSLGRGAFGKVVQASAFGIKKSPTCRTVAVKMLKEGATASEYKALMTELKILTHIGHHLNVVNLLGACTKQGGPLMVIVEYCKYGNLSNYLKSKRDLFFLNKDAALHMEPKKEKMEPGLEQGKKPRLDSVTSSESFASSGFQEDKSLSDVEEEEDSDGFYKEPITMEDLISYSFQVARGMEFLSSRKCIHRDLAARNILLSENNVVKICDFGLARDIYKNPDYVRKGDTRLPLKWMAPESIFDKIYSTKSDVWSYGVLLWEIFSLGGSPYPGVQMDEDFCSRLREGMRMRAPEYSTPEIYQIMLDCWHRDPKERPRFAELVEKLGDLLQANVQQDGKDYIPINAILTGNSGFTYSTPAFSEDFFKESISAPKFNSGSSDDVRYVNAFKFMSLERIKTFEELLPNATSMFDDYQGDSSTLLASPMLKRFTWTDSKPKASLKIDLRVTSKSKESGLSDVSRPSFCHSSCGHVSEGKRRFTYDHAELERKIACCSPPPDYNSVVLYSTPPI
How it was run: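 Cell-free assay of recombinant human VEGFR1 kinase with substrate, measured 1 h after dosing; fluorescence with electrophoretic mobility-shift separation of substrate and product, referenced to DMSO; primary screen at 25 uM in duplicate, actives then run in concentration series.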

[2] = target: human Vascular Endothelial Growth Factor Receptor 3 (VEGFR3), FLT4 (gene 2324) (UniProt P35916); assay: NVS_ENZ_hVEGFR3: NovaScreen (NVS) Enzymatic Assay for human Vascular Endothelial Growth Factor Receptor 3 (VEGFR3) (AID 2283229)
Chain of human Vascular Endothelial Growth Factor Receptor 3 (VEGFR3), FLT4 (gene 2324) (P35916 whole entry, looked up): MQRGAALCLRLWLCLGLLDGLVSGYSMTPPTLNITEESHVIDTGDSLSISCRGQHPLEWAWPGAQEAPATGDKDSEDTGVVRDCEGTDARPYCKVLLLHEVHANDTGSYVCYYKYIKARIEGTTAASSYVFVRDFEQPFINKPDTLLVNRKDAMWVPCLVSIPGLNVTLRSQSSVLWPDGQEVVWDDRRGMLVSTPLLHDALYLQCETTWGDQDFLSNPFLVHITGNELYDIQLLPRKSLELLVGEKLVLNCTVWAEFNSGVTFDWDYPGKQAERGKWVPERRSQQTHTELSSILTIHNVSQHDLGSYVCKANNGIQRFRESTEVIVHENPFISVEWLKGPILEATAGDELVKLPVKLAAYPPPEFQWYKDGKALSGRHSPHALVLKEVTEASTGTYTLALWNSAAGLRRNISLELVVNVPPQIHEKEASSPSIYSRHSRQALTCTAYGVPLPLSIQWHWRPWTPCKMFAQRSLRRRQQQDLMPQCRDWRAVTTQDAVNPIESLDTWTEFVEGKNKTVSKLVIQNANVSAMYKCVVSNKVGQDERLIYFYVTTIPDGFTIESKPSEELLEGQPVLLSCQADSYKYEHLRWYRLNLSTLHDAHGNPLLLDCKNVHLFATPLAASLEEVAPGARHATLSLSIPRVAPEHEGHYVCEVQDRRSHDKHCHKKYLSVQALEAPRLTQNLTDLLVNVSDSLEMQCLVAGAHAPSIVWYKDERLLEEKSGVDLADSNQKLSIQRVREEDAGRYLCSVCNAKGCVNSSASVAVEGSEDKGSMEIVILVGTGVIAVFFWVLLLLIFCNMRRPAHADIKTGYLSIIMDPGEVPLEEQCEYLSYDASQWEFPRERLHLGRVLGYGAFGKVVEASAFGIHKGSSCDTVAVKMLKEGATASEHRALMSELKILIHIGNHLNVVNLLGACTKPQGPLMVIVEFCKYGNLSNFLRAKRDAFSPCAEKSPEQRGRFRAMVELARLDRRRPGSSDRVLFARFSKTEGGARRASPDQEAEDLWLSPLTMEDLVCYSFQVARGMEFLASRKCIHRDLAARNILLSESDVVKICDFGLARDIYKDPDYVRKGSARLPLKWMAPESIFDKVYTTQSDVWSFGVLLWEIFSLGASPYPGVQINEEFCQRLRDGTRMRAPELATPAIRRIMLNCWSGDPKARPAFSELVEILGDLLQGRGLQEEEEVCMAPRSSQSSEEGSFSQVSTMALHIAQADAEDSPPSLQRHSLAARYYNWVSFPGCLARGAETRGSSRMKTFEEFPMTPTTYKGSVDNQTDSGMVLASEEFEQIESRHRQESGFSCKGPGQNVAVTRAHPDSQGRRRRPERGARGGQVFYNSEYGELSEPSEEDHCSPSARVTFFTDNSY
How it was run: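 Cell-free recombinant VEGFR3 kinase reaction with fluorescent substrate, read 1 h after dosing by electrophoretic mobility shift separation of substrate and product. Single-concentration duplicate screen at 25 uM, then concentration-response up to 50 uM; loss of activity versus DMSO.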

[3] = target: human Vascular Endothelial Growth Factor Receptor 2 (VEGFR2), KDR (gene 3791) (UniProt P35968); assay: NVS_ENZ_hVEGFR2: NovaScreen (NVS) Enzymatic Assay for human Vascular Endothelial Growth Factor Receptor 2 (VEGFR2) (AID 2283230)
Chain of human Vascular Endothelial Growth Factor Receptor 2 (VEGFR2), KDR (gene 3791) (P35968 whole entry, looked up): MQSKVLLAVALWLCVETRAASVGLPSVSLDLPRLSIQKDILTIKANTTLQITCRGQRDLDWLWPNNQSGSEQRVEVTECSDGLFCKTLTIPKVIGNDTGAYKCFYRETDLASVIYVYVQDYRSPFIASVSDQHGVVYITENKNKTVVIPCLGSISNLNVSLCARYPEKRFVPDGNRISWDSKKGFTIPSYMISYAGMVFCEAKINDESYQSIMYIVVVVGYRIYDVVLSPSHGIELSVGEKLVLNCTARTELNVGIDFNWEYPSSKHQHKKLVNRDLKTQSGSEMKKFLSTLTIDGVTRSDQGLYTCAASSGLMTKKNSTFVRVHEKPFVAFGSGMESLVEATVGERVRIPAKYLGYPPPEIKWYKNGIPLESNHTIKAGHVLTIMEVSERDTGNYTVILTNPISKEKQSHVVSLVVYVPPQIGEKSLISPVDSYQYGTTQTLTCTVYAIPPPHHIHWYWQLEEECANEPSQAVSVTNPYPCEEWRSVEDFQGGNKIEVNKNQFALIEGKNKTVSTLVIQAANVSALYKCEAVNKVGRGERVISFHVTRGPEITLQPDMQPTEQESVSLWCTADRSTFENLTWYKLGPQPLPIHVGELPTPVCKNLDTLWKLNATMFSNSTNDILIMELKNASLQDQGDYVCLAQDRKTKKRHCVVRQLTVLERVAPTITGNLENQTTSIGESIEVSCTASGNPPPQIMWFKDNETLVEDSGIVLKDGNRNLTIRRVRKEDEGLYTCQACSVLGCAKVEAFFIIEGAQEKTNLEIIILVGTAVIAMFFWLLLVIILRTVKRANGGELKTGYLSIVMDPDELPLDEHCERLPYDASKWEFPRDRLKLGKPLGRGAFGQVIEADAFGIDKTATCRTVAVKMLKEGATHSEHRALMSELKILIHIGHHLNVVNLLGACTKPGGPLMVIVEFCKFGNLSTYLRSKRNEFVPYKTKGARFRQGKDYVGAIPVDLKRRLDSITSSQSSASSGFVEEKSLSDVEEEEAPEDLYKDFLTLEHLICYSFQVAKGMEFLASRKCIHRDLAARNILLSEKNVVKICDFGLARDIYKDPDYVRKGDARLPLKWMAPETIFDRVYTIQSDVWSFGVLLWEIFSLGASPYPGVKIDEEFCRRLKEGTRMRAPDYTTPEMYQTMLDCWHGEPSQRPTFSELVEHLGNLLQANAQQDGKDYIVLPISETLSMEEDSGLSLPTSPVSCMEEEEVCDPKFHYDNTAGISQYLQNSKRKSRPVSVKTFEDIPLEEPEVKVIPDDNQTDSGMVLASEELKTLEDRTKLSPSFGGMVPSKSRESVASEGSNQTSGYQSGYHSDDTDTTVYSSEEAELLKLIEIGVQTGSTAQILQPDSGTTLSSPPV
How it was run: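 Cell-free recombinant VEGFR2 kinase, fluorescent substrate with electrophoretic mobility-shift separation; read 1 h after dosing. Screened at 25 uM in duplicate, hits to concentration-response up to 50 uM; loss-of-signal versus DMSO.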

C=CCOC(=O)C(C)(C)OC(=O)c1cc(-n2c(=O)cc(C(F)(F)F)n(C)c2=O)ccc1Cl
outcome [1]: inactive

CS(=O)(=O)c1ccc(C(=O)C2C(=O)CCCC2=O)c([N+](=O)[O-])c1
outcome [2]: inactive

Clc1nc(Cl)nc(Nc2ccccc2Cl)n1
outcome [3]: inactive
